Mdm2-MdmX inh: inhibitors of human Mdm2-MdmX association, primary screen, cell-based, luminescence, split luciferase, SaOS-2, uHTS. Protein Mdm4 (Homo sapiens) + E3 ubiquitin-protein ligase Mdm2 (Homo sapiens), …. AID 485346, 2010. 330,000 compounds, 3% hits. inhibition, % at 8 µM. SaOS-2 split-luciferase Mdm2/MdmX complementation;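 active = inhibition of at least 50% at 8 µM in the primary screen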
Target sequence (O15151 whole entry, looked up): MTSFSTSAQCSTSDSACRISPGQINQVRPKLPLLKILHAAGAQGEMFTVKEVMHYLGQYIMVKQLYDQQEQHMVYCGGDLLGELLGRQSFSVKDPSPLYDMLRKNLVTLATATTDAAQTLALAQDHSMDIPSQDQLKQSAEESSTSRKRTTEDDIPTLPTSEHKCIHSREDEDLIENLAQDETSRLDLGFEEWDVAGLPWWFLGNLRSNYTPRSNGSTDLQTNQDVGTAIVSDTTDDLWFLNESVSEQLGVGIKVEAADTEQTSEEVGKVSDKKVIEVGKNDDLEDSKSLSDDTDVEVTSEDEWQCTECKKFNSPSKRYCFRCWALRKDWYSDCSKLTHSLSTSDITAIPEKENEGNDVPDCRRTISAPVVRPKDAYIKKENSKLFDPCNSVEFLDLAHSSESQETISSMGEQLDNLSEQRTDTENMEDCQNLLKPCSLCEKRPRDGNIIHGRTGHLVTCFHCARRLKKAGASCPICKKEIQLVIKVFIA
Target sequence (Q00987 whole entry, looked up): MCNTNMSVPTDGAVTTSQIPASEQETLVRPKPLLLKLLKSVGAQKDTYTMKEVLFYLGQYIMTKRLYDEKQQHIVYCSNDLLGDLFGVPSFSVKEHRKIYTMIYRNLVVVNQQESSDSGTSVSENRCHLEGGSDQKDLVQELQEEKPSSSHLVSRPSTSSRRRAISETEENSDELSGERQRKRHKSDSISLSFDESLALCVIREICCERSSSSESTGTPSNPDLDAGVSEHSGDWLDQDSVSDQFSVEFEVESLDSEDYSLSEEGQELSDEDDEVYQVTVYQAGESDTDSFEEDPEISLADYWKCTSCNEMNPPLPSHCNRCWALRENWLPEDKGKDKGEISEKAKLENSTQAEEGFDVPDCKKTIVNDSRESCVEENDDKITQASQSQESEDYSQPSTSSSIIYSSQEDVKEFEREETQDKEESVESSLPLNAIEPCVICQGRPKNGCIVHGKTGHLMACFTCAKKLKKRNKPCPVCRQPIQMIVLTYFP
Beta apoptosis: inhibitors of cytokine-induced beta cell apoptosis, primary screen, luminescence; INS-1E cytokine-induced death, ATP luminescence, 48 h; percent of positive-control rescue, neutral wells zero; protection from apoptosis, % (no concentration beside the values); 300,000 compounds, 0.8% hits; AID 435005, 2010;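 active = Every replicate reaches about 75%, or at least half do and their mean reaches it too, limit read from the data; inconclusive = At least half of replicates reach the limit but their mean does not; inactive = Under half of replicates reach the limit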;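 note: 0% = cytokine-treated negative control wells and 100% = positive control rescue; higher means more ATP so stronger rescue from cytokine killing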
aSyn UTR inh: MLPCN primary screen, SNCA 5' untranslated region; alpha-synuclein 5'UTR reporter, inhibitor activity; inhibition, % (tested at 7.5 µM); 300,000 compounds, 0.82% hits; AID 1813, 2009; in the data active = inhibition above about 60%; inconclusive = no clear call, values can overlap the other calls;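 note: H4 neuroglioblastoma cells stably carrying SNCA 5'UTR luciferase fusion; 0% = DMSO wells and 100% = positive control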
CSC inhib: cancer stem cell viability inhibitors, primary screen, luminescence | 300,000 compounds, 1.1% hits | cancer stem cell-like cells viability | inhibition, % at 7.5 µM; in the data active = inhibition above about 75%; inconclusive = no clear call, values can overlap the other calls; tested in HMLE shEcad cells
A1 inh: caspase 3/7 activation in MEF A1-2A-BIM cells, primary screen, A1 inhibitor project, cell-based, luminescence, HTS; Caspase-Glo 3/7 luminescence, 3 h; percent of clofoctol response, vehicle zero; AID 2462, 2010; 330,000 compounds, 0.066% hits; caspase activation, % (test concentration not listed);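 active = over half of replicate activation scores above 10%, or exactly half above 10 with the replicate mean above 10; inconclusive = replicate mean below 10 yet half the replicates above 10; inactive = over half of replicates below 10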
Mdm2 MdmX conf: Mdm2-MdmX complex disruptors, retested hits, confirmation, luminescence, single concentration; shares compounds with Mdm2-MdmX inh; Mdm2-MdmX binding, luminescent assay; inhibition, % at 8 µM; 10,000 compounds, 55% hits; in the data active = inhibition above about 40%
FLuc counter: full-length luciferase signal inhibition, confirmation, counter-screen for Mdm2/MdmX interaction inhibitor project, cell-based, single concentration, SaOS-2. shares compounds with Mdm2-MdmX inh. SaOS-2 full-length luciferase counterscreen, luminescence. inhibition, % at 8 µM. 6,200 compounds, 77% hits;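 active = mean inhibition at 8 µM reaching about 37%, which flags the compound as non-specific, limit read from the data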;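 note: p53-null SaOS-2 cells with luciferase driven by a doxycycline-inducible promoter; compound on cells about two nights before reading with doxycycline added after day one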
Active calls of the source: *; ? = inconclusive; / = not tested or not shown. Most compounds without a hit are left out; they make up all but 4.1% or so of the library.

SMILES	Mdm2-MdmX inh	Beta apoptosis	aSyn UTR inh	CSC inhib	A1 inh	Mdm2 MdmX conf	FLuc counter
Cc1ccc(CCC(=O)Nc2ccccc2C(=O)O)o1	-31	/	-47	3	-7	/	/
CC(OC(=O)/C=C/c1ccccc1)C(=O)Nc1cccc(C#N)c1 (centres undefined)	56*	-4	-11	5	1	58*	95*
COc1ccc(S(=O)(=O)NCC2CC3C=CC2C3)cc1OC (centres undefined)	11	-1	15	-18	2	/	/
COCCCNC(=O)c1ccc(Cn2c(=O)c3ccccc3n(Cc3ccccc3C)c2=O)cc1	36	-4	30	7	0	/	/
CCc1sc(C(=O)Nc2nccs2)cc1C	-135	1	-123	15	-9	/	/
COCC(C)n1c(SCc2cc(=O)n3cc(C)ccc3n2)nc2ccccc2c1=O (centres undefined)	51*	2	64*	11	0	10	/
O=C(c1ccccc1F)N1CCN(c2ccc([N+](=O)[O-])c(NCC3CCCO3)c2)CC1 (centres undefined)	42	5	5	-8	-1	/	/
CCCn1c(NCc2ccco2)nc2c1c(=O)n(C)c(=O)n2C	-7	1	-7	2	0	/	/
O=C(N[C@@H]1C/C=C\C[C@@H](CC(=O)N(CCO)Cc2ccccc2)C(=O)NC[C@H](c2ccccc2)OC1=O)OCC1c2ccccc2-c2ccccc21	61*	11	/	/	0	11	/
O=C(NCC(=O)N1CCN(S(=O)(=O)c2c(F)cccc2F)CC1)c1ccccc1F	-6	/	/	/	/	/	/
Cc1cc(C(=O)CN2CC(C)OC(C)C2)c(C)n1-c1ccccc1 (centres undefined)	-34	1	-105	5	1	/	/
CCc1ccccc1NC(=O)c1ccc(CN2CCC(Cc3ccccc3)CC2)cc1	51*	0	-21	21	2	36	76*
Cc1cnn(-c2cc(N/N=C/c3ccccc3Cl)ncn2)c1	63*	-1	-10	16	-1	-2	/
COc1ccc(-n2nc(C(=O)NCC(=O)NCc3ccccc3OC)c3ccccc3c2=O)c(OC)c1	-36	1	28	1	0	/	/
O=C(N/N=C/c1ccccc1O)C1CC(=O)N(c2ccc(F)cc2)C1 (centres undefined)	52*	26	22	49	4	38	44*
CC(=O)NC1=NN(C(C)=O)C(C)(c2cccs2)S1 (centres undefined)	55*	-3	39	8	-1	42*	52*
O=C(NN=Cc1c(O)ccc2ccccc12)c1ccc2c(c1)OCO2	88*	-6	/	10	1	89*	50*
CCn1c(NCc2ccccc2NS(=O)(=O)c2ccc(C)cc2)nc2ccccc21	40	0	21	68	-1	/	/
CC1CCN(C(=O)CSc2nc(C(C)C)nc3c2c(=O)n(C)c(=O)n3C)CC1	35	13	15	21	-1	/	/
O=C(O/N=C(\c1ccccc1)c1ccncc1)c1ccccc1Cl	1	3	8	9	0	/	/
CC(C)(C)C(=O)NC(=S)NNC(=O)c1sc2ccccc2c1Cl	74*	67	89*	/	1	52*	37*
COCCCNc1c2c3c(cccc3[nH]c1=O)C(=O)c1ccccc1-2	57*	1	/	53	0	58*	86*
CC(C)(C)n1nc2c(c1NC(=O)Cc1ccc([N+](=O)[O-])cc1)CS(=O)(=O)C2	14	-9	15	-2	-1	/	/
Oc1ccccc1-c1cc(-c2cccc(F)c2)n[nH]1	-141	7	-234	21	-5	/	/
Cc1cc2c(N=NC(=O)C3CC3c3ccccc3)c(O)[nH]c2cc1Br (centres undefined)	54*	-2	26	12	1	-8	/
SMILES	Mdm2-MdmX inh	Beta apoptosis	aSyn UTR inh	CSC inhib	A1 inh	Mdm2 MdmX conf	FLuc counter
COc1ccccc1OCC(=O)Nc1nc2c(s1)CCCC2	51*	/	-11	/	/	59*	83*
NC(=O)N/N=C/c1cn(-c2ccccc2)nc1-c1cccs1	-41	19	-59	28	-4	/	/
Cc1cc(C(=O)NNC(=O)[C@H](C)NC(=O)c2ccc(Br)cc2)c(C)o1	15	-1	/	-20	0	/	/
CCCCNc1ncnc2sc3c(c12)CCN(CCC)C3	6	6	5	-14	0	/	/
COCCn1c(C)cc(C2=NNC(=Nc3ccccc3)SC2)c1C	62*	-6	-79	-4	-1	73*	81*
CCc1ccc(/C=N/NC(=O)c2cc(-c3cccc([N+](=O)[O-])c3)n[nH]2)cc1	62*	29	7	69	0	62*	70*
C/C(=C\c1ccccc1)C(=O)c1c(C)cc(C)[nH]c1=O	58*	5	0	/	0	-4	/
CCCOc1ccc(CNC(=O)C2CCN(C(=O)N3CCOc4ccccc43)CC2)cc1	51*	12	32	0	0	0	/
COc1ccc(NC(=O)c2ccc(-c3ccc(-c4noc(C)n4)cc3C)cc2)cc1N1CCN(C)CC1	99*	14	/	56	0	23	/
CCCc1cc(=O)[nH]c(SCC(=O)Nc2sc3c(c2C(N)=O)CCCC3)n1	-3	-3	/	23	0	/	/
CNC(=O)NC(=O)CSc1nc2sccc2c(=O)n1-c1ccccc1	2	-9	20	0	1	/	/
COc1ccc(CN2CCc3c([nH]c4ccccc34)C2)cc1Br	69*	-8	-22	50	0	25	/
CCCCCc1nnc(NC(=O)c2cccc(S(=O)(=O)N3CCOCC3)c2)s1	-4	/	/	/	/	/	/
Cc1cccc(OCCN2C(=O)C(=O)c3cc(C)ccc32)c1	69*	11	-50	61	2	62*	90*
Cc1cccc(Cn2ncc(Cl)c(Cl)c2=O)c1	100*	-14	-30	-11	0	84*	51*
Oc1ccc(-c2nccc(-c3ccc(F)cc3)n2)cc1	-50	-1	-144	17	0	/	/
O=C1CCc2ccc(OCCCCN3CCN(c4cccc(Cl)c4Cl)CC3)cc2N1	52*	3	24	17	-1	14	/
CCN(CC)C(=O)[C@H]1CC(CC(=O)NCCN2CCOCC2)C(=O)N2CCc3c([nH]c4ccccc34)[C@]12C (some centres undefined)	10	0	/	-21	0	/	/
COc1ccc(NC2CCCN(C(=O)c3ccc4nc(C)c(C)nc4c3)C2)cc1OC (centres undefined)	-5	2	-15	15	-1	/	/
N/C(=N\OC(=O)C(c1ccccc1)c1ccccc1)c1cccnc1	52*	1	6	-12	0	9	/

Screens deposited in PubChem by several laboratories.
